According to PubChem BioAssay:
Values without a mark were called inactive. Activity calls are given as the source filed them.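 Rule for the calls: active = z-score of at least 1.8 in each of two replicates, scored against plate mean and spread of sample wells; inactive = the rest.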

Assay: viability rescue of complex I mutant cybrids, primary screen, cell-based, galactose medium, ATP luminescence (AID 1645843);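 note: positive z means more ATP and so rescue of galactose-driven cybrid death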
Conditions: complex I mutant cybrid cells, 72 h, active compounds read high

**Q.** For `c1ccc(-c2nccn2Cc2nc(-c3ccccn3)no2)cc1`, which z-score is on record?
**A.** The z-score was 1.27.

**Q.** With `O=C(CC1CCCCCC1)N1CCC(n2cc(-c3ccccn3)nn2)CC1` as the compound, how does the z-score read?
**A.** Its z-score is -0.34.

**Q.** With `CCCCCC(=O)N1CCC(n2cc(C3CCCC3)nn2)CC1` as the compound, how does the z-score read?
**A.** The z-score was 0.965.

**Q.** For `CCCCc1cc(=O)[nH]c(-c2ccc(CN(C)CCOC)cc2)n1`, which z-score is on record?
**A.** Its z-score is -0.415.

**Q.** Which z-score does the source give for `Cc1ccccc1-c1cccc(C(=O)c2nccn2C)c1` here?
**A.** Its z-score is -0.54.

**Q.** With `Cc1nsc(NC(=O)N2CCC(N)CC2)n1` as the compound, how does the z-score read?
**A.** The z-score was 0.04.

**Q.** With `COC(=O)c1ccc(C(=O)N2CCNC(=O)C2Cc2ccccc2)cc1` (centres undefined) as the compound, how does the z-score read?
**A.** Its z-score is -0.49.

**Q.** Which z-score does the source give for `Cc1ccc(C)c(-c2c(C)sc3ncn(C4CCN(C)C4=O)c(=O)c23)c1` (centres undefined) here?
**A.** The z-score was 0.12.

**Q.** Which z-score does the source give for `CC(CCCC(C)(C)O)CCNC(C1CC1)C1CC1` (centres undefined) here?
**A.** Its z-score is -0.515.

**Q.** For `CCn1ncc2[nH]c(-c3cc(F)ccc3-n3cccn3)nc21`, which z-score is on record?
**A.** Its z-score is -0.185.

**Q.** For `COc1cccc(CN2CCN(c3ccc4cccc(OC)c4n3)CC2)c1`, which z-score is on record?
**A.** The z-score was -0.86.

**Q.** Which z-score does the source give for `Cc1nc(NC(=O)N2CCCC(c3nc4ccccc4[nH]3)C2)nn1C` (centres undefined) here?
**A.** Its z-score is 0.195.

**Q.** For `CCC1(CNC(=O)Nc2nc(C)ns2)CCC1`, which z-score is on record?
**A.** The z-score was 1.42.

**Q.** Which z-score does the source give for `CCCCn1cc(-c2cc(C(=O)N3CCCC3)c3cccc(C)c3n2)cn1` here?
**A.** Its z-score is 2.59 (active).

**Q.** For `CCCCC1C(=O)N(C)CCN1C(=O)Nc1nnc(C(C)(C)C)s1` (centres undefined), which z-score is on record?
**A.** Its z-score is -0.33.

**Q.** With `Cc1ccc(CCC(=O)N(C)Cc2cnn(C(C)C)c2)cc1C` as the compound, how does the z-score read?
**A.** Its z-score is -0.565.

**Q.** Which z-score does the source give for `CCCCCC(=O)N1CCC(n2cc(C3CCCCC3)nn2)CC1` here?
**A.** The z-score was -0.415.

**Q.** With `CN1CCN(c2ccc3cc(Cl)ccc3n2)CC1=O` as the compound, how does the z-score read?
**A.** The z-score was -0.56.

**Q.** Which z-score does the source give for `Cc1cc(N2CCCC(Cn3cc(CN)nn3)C2)nc(-c2ccccc2O)n1` (centres undefined) here?
**A.** The z-score was -0.9.

**Q.** Which z-score does the source give for `CCCCn1nnnc1NC(=O)NC1CCN(Cc2ccncc2)CC1` here?
**A.** Its z-score is -0.755.

**Q.** With `Cn1ncc(NC(=O)CCc2cn3ccccc3n2)n1` as the compound, how does the z-score read?
**A.** The z-score was 0.67.

**Q.** Which z-score does the source give for `CC(=O)N1CCN(C(=O)c2c(-c3ccccc3)nn(-c3ccccc3)c2C)CC1` here?
**A.** The z-score was -0.38.

**Q.** With `Cc1ccsc1C(=O)N1CCC(n2cc(C(C)(C)O)nn2)CC1` as the compound, how does the z-score read?
**A.** Its z-score is -0.505.

**Q.** With `CCCCc1cn(C2CCN(C(=O)[C@@H]3CCCO3)CC2)nn1` as the compound, how does the z-score read?
**A.** The z-score was -0.55.

**Q.** Which z-score does the source give for `CCCc1cn(C2CCN(C(=O)CC3CC(C)(C)NC(C)(C)C3)CC2)nn1` here?
**A.** Its z-score is -0.53.

**Q.** For `O=C(C1CCCCCC1)N1CCC(n2cc(-c3ccccn3)nn2)CC1`, which z-score is on record?
**A.** Its z-score is -0.545.

**Q.** For `O=c1c2c3c(sc2ncn1CCF)CCCCC3`, which z-score is on record?
**A.** Its z-score is -0.535.

**Q.** Which z-score does the source give for `Cc1occc1C(=O)Nc1ccccc1C(=O)N(C)Cc1ccccn1` here?
**A.** The z-score was -0.21.

**Q.** Which z-score does the source give for `CCOC(=O)c1ccc(N2CCN(CC(C)C)C(=O)C2C)nc1` (centres undefined) here?
**A.** The z-score was -0.53.

**Q.** With `CCC(Nc1ncc(C)c(-c2cnn(C)c2)n1)c1nc2ccc(C)cc2[nH]1` (centres undefined) as the compound, how does the z-score read?
**A.** Its z-score is -0.955.

**Q.** Which z-score does the source give for `COc1ccc2c(C(=O)N(C)CCc3ccccn3)cc(-c3cnn(C)c3)nc2c1` here?
**A.** Its z-score is -0.54.

**Q.** For `Cc1sc2ncnc(N3CCC(Cn4cc(C(C)(C)N)nn4)CC3)c2c1C`, which z-score is on record?
**A.** Its z-score is -0.55.

**Q.** With `CC(=O)c1cc(CC(=O)NCc2cc(F)c(F)cc2F)cs1` as the compound, how does the z-score read?
**A.** Its z-score is -0.01.

**Q.** For `COc1cccc2c(C)cc(N3CCC[C@H]3CO)nc12`, which z-score is on record?
**A.** The z-score was -0.095.

**Q.** With `CC(CCCC(C)(C)O)CCNCC1(c2ccccc2)CCOCC1` (centres undefined) as the compound, how does the z-score read?
**A.** The z-score was -0.5.

**Q.** Which z-score does the source give for `Cc1ccc2nc(-c3cnc(C(C)(C)C)nc3)cc(C(=O)N(C)C(C)C)c2c1` here?
**A.** The z-score was -0.47.

**Q.** With `CCN1CCCC(C(=O)N2CCC(n3cc(C(C)(C)C)nn3)CC2)C1` (centres undefined) as the compound, how does the z-score read?
**A.** The z-score was 0.15.

**Q.** Which z-score does the source give for `COc1cccc(OC)c1-c1noc(CCN2C(=O)COc3ccccc32)n1` here?
**A.** Its z-score is 1.39.

**Q.** For `CC(C)Cc1cn(C2CCN(C(=O)CC3CCCCCC3)CC2)nn1`, which z-score is on record?
**A.** Its z-score is 2.74 (active).
